# Of roughly 8,800 targets only a part is listed; those with a hit were picked by preference. About 0.5% of all pairs of compound and target were hits. A number with no mark means an inactive call.
# Key:
# Assay in all cases: log2 fold change, soluble protein after heating vs DMSO (PISA); higher = thermal stabilisation; K562 lysate, 10 uM; active = over 0.2 and 3.5 SD of the protein, either way, in both replicates (recomputed)
# alvocidib = compound: CN1CC[C@H](c2c(O)cc(O)c3c(=O)cc(-c4ccccc4Cl)oc23)[C@H](O)C1 [alvocidib]
# In short: (§1)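 The values are log-two fold changes in thermal stability compared with solvent controls and come from duplicates. They were obtained by TMTpro 16plex LC-MS/MS, with channel sums equalised, on the supernatant after 21,000xg for 90 min. That supernatant came from crude K562 extract at 1 mg/mL protein treated with 10 μM compound for 30 min, heated for 3 min across 48°C-58°C, pooled and brought to 0.5% NP-40 at 4°C.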
# Tubastatin A = compound: CN1CCc2c(c3ccccc3n2Cc2ccc(C(=O)NO)cc2)C1 [Tubastatin A]
# In short: as §1
# [1] = compound: CNC(=O)C1=CC=CC=C1NC2=NC(=NC=C2Cl)NC3=C(C=C(C=C3)N4CCOCC4)OC
# In short: as §1
# defactinib = compound: CNC(=O)c1ccc(Nc2ncc(C(F)(F)F)c(NCc3nccnc3N(C)S(C)(=O)=O)n2)cc1 [defactinib]
# In short: as §1
# [2] = compound: CNc1nc(-c2ccc3c(N)n[nH]c3c2)cc(N2C[C@@H](C(=O)NC3CCCCC3)CC[C@H]2C)n1
# In short: as §1
# encorafenib = compound: COC(=O)N[C@@H](C)CNc1nccc(-c2cn(C(C)C)nc2-c2cc(Cl)cc(NS(C)(=O)=O)c2F)n1 [encorafenib]
# In short: as §1
# [3] = compound: COC(=O)[C@H](CCSC)NC(=O)C1=C(C=C(C=C1)NC[C@H](CS)N)C2=CC=CC=C2
# In short: as §1
# alisertib = compound: COc1cc(Nc2ncc3c(n2)-c2ccc(Cl)cc2C(c2c(F)cccc2OC)=NC3)ccc1C(=O)O [alisertib]
# In short: as §1
# [4] = compound: COc1cc2nc(-c3cc(F)ccc3O)nc(N[C@@H]3CNC[C@H]3C(C)(C)O)c2cc1OC
# In short: as §1
# gefitinib = compound: COc1cc2ncnc(Nc3ccc(F)c(Cl)c3)c2cc1OCCCN1CCOCC1 [gefitinib]
# In short: as §1
# lapatinib = compound: CS(=O)(=O)CCNCc1ccc(-c2ccc3ncnc(Nc4ccc(OCc5cccc(F)c5)c(Cl)c4)c3c2)o1 [lapatinib]
# In short: as §1
# pictilisib = compound: CS(=O)(=O)N1CCN(Cc2cc3nc(-c4cccc5[nH]ncc45)nc(N4CCOCC4)c3s2)CC1 [pictilisib]
# In short: as §1
# crizotinib = compound: C[C@@H](Oc1cc(-c2cnn(C3CCNCC3)c2)cnc1N)c1c(Cl)ccc(F)c1Cl [crizotinib]
# In short: as §1
# [5] = compound: C[C@H](C1=CC=C(C=C1)C(=O)NC2=C3C=CNC3=NC=C2)N
# In short: as §1
# duvelisib = compound: C[C@H](Nc1ncnc2nc[nH]c12)c1cc2cccc(Cl)c2c(=O)n1-c1ccccc1 [duvelisib]
# In short: as §1
# gandotinib = compound: Cc1cc(Nc2cc(CN3CCOCC3)c3nc(C)c(Cc4ccc(Cl)cc4F)n3n2)n[nH]1 [gandotinib]
# In short: as §1
# tozasertib = compound: Cc1cc(Nc2cc(N3CCN(C)CC3)nc(Sc3ccc(NC(=O)C4CC4)cc3)n2)n[nH]1 [tozasertib]
# In short: as §1
# doramapimod = compound: Cc1ccc(-n2nc(C(C)(C)C)cc2NC(=O)Nc2ccc(OCCN3CCOCC3)c3ccccc23)cc1 [doramapimod]
# In short: as §1
# bafetinib = compound: Cc1ccc(NC(=O)c2ccc(CN3CC[C@H](N(C)C)C3)c(C(F)(F)F)c2)cc1Nc1nccc(-c2cncnc2)n1 [bafetinib]
# In short: as §1
# [6] = compound: Cc1cccc(CC(=O)N2CCc3c2ccc(-c2cn(C)c4ncnc(N)c24)c3F)n1
# In short: as §1
# Chain of UniProt Q8N201 (Q8N201 whole entry, looked up): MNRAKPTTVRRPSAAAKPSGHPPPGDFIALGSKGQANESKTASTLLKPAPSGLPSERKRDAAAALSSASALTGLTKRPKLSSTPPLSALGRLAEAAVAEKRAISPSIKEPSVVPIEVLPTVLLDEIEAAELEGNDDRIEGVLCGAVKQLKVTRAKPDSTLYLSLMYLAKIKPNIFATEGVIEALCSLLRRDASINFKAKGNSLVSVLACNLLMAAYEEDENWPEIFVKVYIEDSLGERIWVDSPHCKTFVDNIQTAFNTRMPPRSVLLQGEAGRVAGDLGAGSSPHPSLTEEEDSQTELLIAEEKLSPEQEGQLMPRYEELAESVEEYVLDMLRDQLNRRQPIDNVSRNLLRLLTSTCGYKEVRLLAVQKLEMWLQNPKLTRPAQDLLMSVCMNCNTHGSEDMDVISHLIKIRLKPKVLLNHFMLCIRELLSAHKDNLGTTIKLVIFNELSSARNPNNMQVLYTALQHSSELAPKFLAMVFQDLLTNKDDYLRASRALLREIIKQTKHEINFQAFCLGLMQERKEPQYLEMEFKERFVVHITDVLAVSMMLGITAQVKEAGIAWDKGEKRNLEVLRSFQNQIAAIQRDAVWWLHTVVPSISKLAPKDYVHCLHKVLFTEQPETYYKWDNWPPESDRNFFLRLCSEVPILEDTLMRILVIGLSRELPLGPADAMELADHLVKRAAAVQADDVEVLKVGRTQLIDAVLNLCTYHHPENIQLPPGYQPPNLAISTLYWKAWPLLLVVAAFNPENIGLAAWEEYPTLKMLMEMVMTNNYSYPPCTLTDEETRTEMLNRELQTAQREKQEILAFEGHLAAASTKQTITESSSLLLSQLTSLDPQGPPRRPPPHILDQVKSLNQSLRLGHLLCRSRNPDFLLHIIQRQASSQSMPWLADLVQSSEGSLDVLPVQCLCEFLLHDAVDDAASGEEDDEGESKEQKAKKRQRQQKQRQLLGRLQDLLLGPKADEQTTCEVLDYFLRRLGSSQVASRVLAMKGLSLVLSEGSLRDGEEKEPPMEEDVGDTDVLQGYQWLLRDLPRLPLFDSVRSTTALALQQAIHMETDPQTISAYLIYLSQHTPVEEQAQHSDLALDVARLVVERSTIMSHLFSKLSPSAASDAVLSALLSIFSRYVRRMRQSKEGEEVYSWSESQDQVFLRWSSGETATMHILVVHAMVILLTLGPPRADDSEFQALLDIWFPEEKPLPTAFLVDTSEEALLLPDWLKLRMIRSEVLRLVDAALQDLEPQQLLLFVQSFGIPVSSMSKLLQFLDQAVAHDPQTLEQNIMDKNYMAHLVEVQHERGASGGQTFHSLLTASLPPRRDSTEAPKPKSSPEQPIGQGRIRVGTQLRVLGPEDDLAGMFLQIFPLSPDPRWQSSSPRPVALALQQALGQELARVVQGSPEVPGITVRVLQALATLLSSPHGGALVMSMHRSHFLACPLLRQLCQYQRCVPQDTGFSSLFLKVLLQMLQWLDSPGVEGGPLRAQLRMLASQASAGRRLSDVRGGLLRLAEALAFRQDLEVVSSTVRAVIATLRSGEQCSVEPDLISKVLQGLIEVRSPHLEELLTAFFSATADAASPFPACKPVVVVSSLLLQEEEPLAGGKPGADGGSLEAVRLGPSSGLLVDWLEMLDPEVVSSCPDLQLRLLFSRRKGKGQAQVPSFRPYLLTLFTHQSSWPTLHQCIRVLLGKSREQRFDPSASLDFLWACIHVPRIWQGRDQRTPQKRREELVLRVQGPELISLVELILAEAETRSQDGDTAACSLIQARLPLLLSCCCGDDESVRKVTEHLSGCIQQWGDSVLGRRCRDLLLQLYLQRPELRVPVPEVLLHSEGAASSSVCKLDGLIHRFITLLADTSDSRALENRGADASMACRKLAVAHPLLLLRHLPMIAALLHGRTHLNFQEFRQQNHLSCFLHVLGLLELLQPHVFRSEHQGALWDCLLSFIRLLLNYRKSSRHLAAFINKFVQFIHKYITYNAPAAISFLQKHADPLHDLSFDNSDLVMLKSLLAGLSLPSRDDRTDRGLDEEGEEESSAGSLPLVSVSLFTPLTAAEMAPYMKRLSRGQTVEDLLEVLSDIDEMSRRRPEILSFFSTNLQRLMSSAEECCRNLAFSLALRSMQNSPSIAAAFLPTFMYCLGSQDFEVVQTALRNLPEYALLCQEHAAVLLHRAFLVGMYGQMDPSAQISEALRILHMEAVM
# Chain of UniProt Q6AI08 (Q6AI08 whole entry, looked up): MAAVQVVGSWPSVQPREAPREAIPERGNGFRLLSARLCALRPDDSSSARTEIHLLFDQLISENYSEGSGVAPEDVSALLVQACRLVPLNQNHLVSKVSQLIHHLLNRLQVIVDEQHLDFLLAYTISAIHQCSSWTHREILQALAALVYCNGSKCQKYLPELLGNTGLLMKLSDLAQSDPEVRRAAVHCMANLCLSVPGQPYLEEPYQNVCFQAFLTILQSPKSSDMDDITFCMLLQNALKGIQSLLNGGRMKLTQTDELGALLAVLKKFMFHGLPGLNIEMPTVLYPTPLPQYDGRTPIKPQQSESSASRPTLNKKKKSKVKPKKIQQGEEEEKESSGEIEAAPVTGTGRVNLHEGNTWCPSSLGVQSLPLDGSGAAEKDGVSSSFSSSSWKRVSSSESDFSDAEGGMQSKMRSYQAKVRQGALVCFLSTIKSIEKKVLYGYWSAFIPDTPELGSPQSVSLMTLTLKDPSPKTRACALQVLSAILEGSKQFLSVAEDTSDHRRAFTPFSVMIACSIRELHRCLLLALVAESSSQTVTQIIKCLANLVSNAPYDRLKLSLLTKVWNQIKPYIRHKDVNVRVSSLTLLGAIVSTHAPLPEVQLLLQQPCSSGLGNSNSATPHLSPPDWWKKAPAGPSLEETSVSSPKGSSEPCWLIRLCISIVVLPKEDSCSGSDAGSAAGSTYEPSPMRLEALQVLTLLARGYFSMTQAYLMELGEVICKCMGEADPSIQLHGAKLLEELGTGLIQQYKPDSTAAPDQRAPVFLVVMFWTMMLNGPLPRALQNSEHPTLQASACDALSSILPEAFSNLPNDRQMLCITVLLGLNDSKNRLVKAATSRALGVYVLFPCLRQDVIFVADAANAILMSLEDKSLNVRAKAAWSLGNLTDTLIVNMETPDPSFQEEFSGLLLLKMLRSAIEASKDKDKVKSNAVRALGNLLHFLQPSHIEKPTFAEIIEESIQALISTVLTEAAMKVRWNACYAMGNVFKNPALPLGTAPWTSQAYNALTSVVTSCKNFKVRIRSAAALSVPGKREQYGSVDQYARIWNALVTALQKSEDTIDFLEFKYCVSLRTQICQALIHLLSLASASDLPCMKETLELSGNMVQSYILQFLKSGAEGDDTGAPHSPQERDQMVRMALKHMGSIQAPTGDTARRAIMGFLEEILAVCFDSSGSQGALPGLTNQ
# Chain of UniProt Q8NC54 (Q8NC54 whole entry, looked up): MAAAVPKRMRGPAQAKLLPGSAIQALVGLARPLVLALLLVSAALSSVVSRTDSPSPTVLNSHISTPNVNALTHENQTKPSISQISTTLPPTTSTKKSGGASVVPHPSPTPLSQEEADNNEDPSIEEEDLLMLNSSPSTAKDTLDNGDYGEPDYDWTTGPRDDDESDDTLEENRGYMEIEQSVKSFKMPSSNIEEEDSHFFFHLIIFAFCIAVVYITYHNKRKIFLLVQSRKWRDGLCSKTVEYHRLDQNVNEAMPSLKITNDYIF
# Chain of UniProt Q9Y6M1 (Q9Y6M1 whole entry, looked up): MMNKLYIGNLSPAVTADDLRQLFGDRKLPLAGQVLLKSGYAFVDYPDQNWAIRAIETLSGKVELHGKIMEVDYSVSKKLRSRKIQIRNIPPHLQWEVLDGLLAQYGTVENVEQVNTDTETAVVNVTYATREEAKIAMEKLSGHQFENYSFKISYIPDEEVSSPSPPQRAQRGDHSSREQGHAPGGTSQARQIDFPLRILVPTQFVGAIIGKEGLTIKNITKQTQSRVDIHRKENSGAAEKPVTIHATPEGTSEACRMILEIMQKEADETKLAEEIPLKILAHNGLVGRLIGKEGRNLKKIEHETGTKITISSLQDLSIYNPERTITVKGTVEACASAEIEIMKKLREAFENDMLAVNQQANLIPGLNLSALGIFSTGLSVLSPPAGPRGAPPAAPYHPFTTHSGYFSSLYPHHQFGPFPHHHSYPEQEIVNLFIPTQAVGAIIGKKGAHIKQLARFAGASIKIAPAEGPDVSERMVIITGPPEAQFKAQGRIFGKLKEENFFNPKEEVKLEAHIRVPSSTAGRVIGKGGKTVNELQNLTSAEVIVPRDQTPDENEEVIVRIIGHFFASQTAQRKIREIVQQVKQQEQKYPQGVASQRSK
# Chain of UniProt Q13547 (Q13547 whole entry, looked up): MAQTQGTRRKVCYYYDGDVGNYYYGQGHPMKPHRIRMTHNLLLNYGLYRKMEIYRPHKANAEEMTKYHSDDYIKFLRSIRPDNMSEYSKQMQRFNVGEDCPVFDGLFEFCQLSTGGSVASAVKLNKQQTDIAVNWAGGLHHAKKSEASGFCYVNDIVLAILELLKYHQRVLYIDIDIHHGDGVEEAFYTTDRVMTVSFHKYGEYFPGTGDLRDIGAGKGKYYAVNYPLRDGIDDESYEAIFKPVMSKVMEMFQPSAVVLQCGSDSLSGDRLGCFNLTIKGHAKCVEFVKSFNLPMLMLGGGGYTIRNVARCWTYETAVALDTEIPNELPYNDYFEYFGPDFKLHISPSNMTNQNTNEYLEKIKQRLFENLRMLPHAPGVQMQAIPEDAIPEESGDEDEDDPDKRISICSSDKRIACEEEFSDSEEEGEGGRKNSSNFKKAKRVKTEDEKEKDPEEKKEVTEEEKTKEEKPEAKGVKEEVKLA
# Chain of UniProt P17096 (P17096 whole entry, looked up): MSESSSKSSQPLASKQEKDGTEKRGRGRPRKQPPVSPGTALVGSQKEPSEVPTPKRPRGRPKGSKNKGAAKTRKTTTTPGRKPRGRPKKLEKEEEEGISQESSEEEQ
# Chain of UniProt Q9BUE6 (Q9BUE6 whole entry, looked up): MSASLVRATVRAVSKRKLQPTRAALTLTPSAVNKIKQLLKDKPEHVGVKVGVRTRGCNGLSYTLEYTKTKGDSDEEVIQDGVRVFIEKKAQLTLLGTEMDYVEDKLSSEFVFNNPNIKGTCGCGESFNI
Target,log2 fold change (alvocidib),log2 fold change (Tubastatin A),log2 fold change [1],log2 fold change (defactinib),log2 fold change [2],log2 fold change (encorafenib),log2 fold change [3],log2 fold change (alisertib),log2 fold change [4],log2 fold change (gefitinib),log2 fold change (lapatinib),log2 fold change (pictilisib),log2 fold change (crizotinib),log2 fold change [5],log2 fold change (duvelisib),log2 fold change (gandotinib),log2 fold change (tozasertib),log2 fold change (doramapimod),log2 fold change (bafetinib),log2 fold change [6]
KCT2 (UniProt Q8NC54),-0.137,0.029,-0.001,-0.012,0.013,0.031,-0.035,0.077,0,-0.037,-0.005,-0.018,0.048,-0.331 (active),0.018,0.277 (active),0.005,-0.028,-0.023,0.099
GTPBP2 (UniProt Q9BX10),-0.001,-0.045,0.039,0.018,-0.037,0.002,0.079,0.034,-0.07,0.058,0.064,-0.056,-0.052,0.021,0.043,-0.098,-0.048,0.027,-0.038,0.009
HMBOX1 isoform 5 (UniProt Q6NT76),-0.078,-0.003,-0.005,0.012,0.066,-0.037,-0.016,-0.156,0.02,-0.091,0.254 (active),-0.097,0.023,0,0.021,0.052,0.035,-0.013,0.112,0.129
HAUS4 (UniProt Q9H6D7),0.007,-0.116,0.007,0.014,-0.005,0.002,0.012,0.008,-0.017,-0.022,0.021,-0.02,-0.083,-0.063,-0.031,-0.009,0.042,0.043,0.003,0.099
HSPA8 (UniProt P11142),0.005,0.056,-0.036,-0.003,-0.019,-0.004,0.009,0.002,-0.004,0.008,0.004,0.022,0.023,0.012,0.005,-0.014,0.006,0.001,0.059,-0.01
HDAC1 (UniProt Q13547),0.003,-0.027,-0.015,0.014,-0.012,0.006,0.04,0.017,-0.031,0.004,0.004,0.01,-0.014,-0.04,-0.029,-0.004,-0.015,0.006,0.036,0.036
IGF2BP2 (UniProt Q9Y6M1),0.016,-0.124,0.043,-0.008,-0.014,0.004,0.201,0.042,-0.005,0.001,-0.034,-0.015,0.012,-0.031,0,0.009,-0.011,0.021,-0.093,0.048
ISCA1 isoform 2 (UniProt Q9BUE6),0.103,0.023,0.037,0.092,0.071,-0.034,-0.003,-0.286,0.075,-0.025,0.054,-0.08,-0.011,0.343 (active),0.012,-0.132,-0.004,0.011,0.067,-0.223
GRK6 isoform 2 (UniProt P43250),-0.05,0.074,0.007,0.034,0.148,-0.082,0.043,-0.04,-0.015,0.064,-0.122,-0.088,0.084,-0.066,-0.04,0.058,-0.063,0.046,0.065,0.028
HSPA8 (UniProt E9PK54),-0.047,0.036,-0.066,-0.041,-0.05,-0.025,-0.004,-0.016,0.016,-0.051,-0.067,-0.013,0.051,-0.025,0.004,0.058,0.067,0.011,0.026,0.046
INTS1 (UniProt Q8N201),0.009,-0.028,0.013,0.019,0.004,0.028,-0.018,0.021,0.007,-0.04,-0.051,-0.011,-0.067,0.05,-0.04,-0.136,0.007,-0.001,-0.164,0.031
GLUL (UniProt P15104),0.011,0.015,0.034,0.027,-0.125,-0.002,0.029,0.002,-0.019,-0.004,0.04,0.015,0.066,0.213 (active),0.019,-0.093,-0.026,0.014,0.013,-0.147
HMGA1 (UniProt P17096),-0.108,0.066,-0.001,-0.007,0.023,-0.005,-0.018,0.046,0.011,-0.027,-0.023,0.03,0.007,-0.27,0.058,0.069,-0.062,-0.02,0.043,0.036
HEATR6 (UniProt Q6AI08),0.03,-0.1,0.025,0.011,0.008,0.039,0.101,-0.028,-0.01,0.001,-0.014,-0.033,-0.112,-0.037,0.084,0.003,-0.003,-0.011,0.054,0.045
ILK (UniProt Q13418),0.002,-0.084,-0.002,-0.026,-0.061,-0.032,0.038,0.007,-0.04,0.013,0.01,-0.005,-0.038,0.01,-0.036,-0.015,0.005,0.004,-0.002,0.007
